Results on 40 compounds are retold here after PubChem BioAssay AID2534 (National Center for Advancing Translational Sciences (NCATS), 2010).

Inconclusive results are not listed. The source made the active and inactive calls. The call rests on the fitted dose curve; in most records, active means well fitted curve in the direction sought with a large enough effect; inconclusive means small, poorly fitted or top-dose-only effect, or effect the other way, or another doubt; inactive means no such curve, though single readings can be large or run the other way.

Chain of Pyruvate kinase PKLR (Homo sapiens) (P30613 whole entry, looked up): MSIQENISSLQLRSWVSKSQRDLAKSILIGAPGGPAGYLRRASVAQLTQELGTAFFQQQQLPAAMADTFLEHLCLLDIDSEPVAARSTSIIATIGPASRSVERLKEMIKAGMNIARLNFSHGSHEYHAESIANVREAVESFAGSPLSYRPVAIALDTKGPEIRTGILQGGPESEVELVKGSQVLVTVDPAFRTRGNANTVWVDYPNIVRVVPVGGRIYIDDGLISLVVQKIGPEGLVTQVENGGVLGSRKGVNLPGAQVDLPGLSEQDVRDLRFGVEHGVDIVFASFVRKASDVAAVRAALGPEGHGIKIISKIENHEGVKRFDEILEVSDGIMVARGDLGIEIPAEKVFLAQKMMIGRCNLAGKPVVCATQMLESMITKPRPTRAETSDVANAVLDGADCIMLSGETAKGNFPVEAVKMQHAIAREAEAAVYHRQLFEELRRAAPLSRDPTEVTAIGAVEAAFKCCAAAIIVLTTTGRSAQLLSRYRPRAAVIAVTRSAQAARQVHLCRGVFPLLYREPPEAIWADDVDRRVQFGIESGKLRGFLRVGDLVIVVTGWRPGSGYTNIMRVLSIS

This test addresses Pyruvate kinase PKLR (Homo sapiens) (UniProt P30613). Put plainly: Secondary Concentration-Response Assay for Activators of Human Reticulocyte Pyruvate Kinase: for Probe SAR. The conditions noted are these: purified hPK-R, ATP production, Kinase-Glo luminescence; series mostly up to 57.5 µM. From the text: NIH Chemical Genomics Center [NCGC]
Wael M. Rabeh, Lyudmila Nedyalkova and Hee-Wan Park [Structural Genomics Consortium, 100 College St. Toronto, Ontario, Canada]
Human pyruvate kinase reticulocyte (hPK-R) enzyme was supplied as a highly purified (>95% pure) preparation from Structural Genomics Consortium in Toronto (Ontario, Canada) and assayed for its ability to generate ATP from ADP using phosphoenolpyruvate (PEP) as a substrate. ATP generation was detected in a coupled reaction by luciferase-mediated luminescence, an ATP-dependent process. Pyruvate kinase substrates, PEP and ADP, were present in the assay at Km and approximately 10-fold below Km respectively. The enzyme was assayed at an intermediate level of activity to screen for both inhibitors and activators.
NCGC Assay Protocol Summary for R-isoform
Three uL of substrate mix (at r.t.) in assay buffer (50 mM Imidazole pH7.2, 50 mM KCl, 7 mM MgCl2, 0.01% Tween 20, 0.05% BSA) was dispensed into white solid bottom 1,536 well microtiter plates so that the final concentrations of substrates in the assay were 0.1 mM ADP and 0.5 mM PEP. 23 nL of compound were delivered by a pin tool and 1 uL of enzyme mix (final concentration of 0.1 nM) in assay buffer (4 degree Celsius) was added. Plates were incubated at room temperature for 1 hour. Two uL of detection mix (Kinase-Glo, Promega; at 4 degree Celsius protected from light) was added and luminescence read by a ViewLux (Perkin Elmer) at 1 second exposure/plate. Data were normalized to the uninhibited (row 31). Additionally, a no enzyme and 5-fold enzyme control was dispensed in row 32, split equally between the two conditions.
On to `O=C1c2ccccc2C(=O)N1c1ccc(Cl)cc1`, for which the result was inactive.
Next, `O=C1CCc2cc([S+](=O)([O-])Nc3ccc(N[S+](=O)([O-])c4ccc5c(c4)CCC(=O)N5)cc3)ccc2N1`: “inactive”; `O=C1CCc2cc(S(=O)(=O)Nc3ccc(Cl)c(Cl)c3)ccc2N1`: “inactive”; `Nc1cccc(S(=O)(=O)N2CCCN(S(=O)(=O)c3ccc4c(c3)OCCO4)CC2)c1`: “inactive”.
Next, `O=C1c2ccccc2C(=O)N1c1cc(=O)c2ccccc2[nH]1`: “inactive”; `O=C1c2ccccc2C(=O)N1Cc1ccccc1`: “inactive”.
In the case of `Cc1ccc(NS(=O)(=O)c2ccc3c(c2)CCC(=O)N3)cc1F`, the compound was classed as inactive.
As to `O=C1c2ccccc2C(=O)N1c1noc2ccccc12`, the result was inactive.
Next, `COc1cccc(Cn2ncc3c4sc(S(C)=O)cc4n(C)c3c2=O)c1` (stereo not given): “inactive”; `O=C1c2ccccc2C(=O)N1Cc1ccncc1`: “inactive”.
Next, `O=C1CCc2cc(S(=O)(=O)Nc3ccccc3Cl)ccc2N1`: “inactive”; `Cc1cc2c(s1)c1cnn(Cc3ccccc3F)c(=O)c1n2C`: “inactive”; `COc1cccc(NS(=O)(=O)c2ccc3c(c2)CCC(=O)N3)c1`: “inactive”.
Next, `N#Cc1cccc(NS(=O)(=O)c2ccc3c(c2)CCC(=O)N3)c1`: “inactive”.
For the compound `O=C1CCc2cc(S(=O)(=O)Nc3ccc4ccccc4c3)ccc2N1`, the result was inactive.
With `CCCCN1C(=O)c2ccccc2C1=O`, the outcome was inactive.
The value for `O=C1c2ccccc2C(=O)N1c1ccc2ccccc2n1` was “inactive”; that for `COc1cc(N2C(=O)c3ccccc3C2=O)c2ncccc2c1` was “inactive”.
The value for `O=C1CCc2cc(S(=O)(=O)Nc3ccc(Cl)cc3)ccc2N1` was “inactive”; that for `O=C1CCc2cc(S(=O)(=O)Nc3cccc(C(F)(F)F)c3)ccc2N1` was “inactive”; that for `O=C1c2ccccc2C(=O)N1c1cccnc1` was “inactive”.
The value for `O=S(=O)(c1ccc2c(c1)OCCO2)N1CCN(S(=O)(=O)c2c(F)cccc2F)CC1` was “inactive”.
Take `O=C1CCc2cc(S(=O)(=O)Nc3ccccc3-c3ccccc3)ccc2N1`: the result was inactive.
Turning to `O=C1CCc2cc(S(=O)(=O)Nc3cccc(Oc4ccccc4)c3)ccc2N1`, the call was inactive.
The value for `O=C1CCc2cc(S(=O)(=O)Nc3cccc(Br)c3)ccc2N1` was “inactive”; that for `O=C1c2ccccc2C(=O)N1Cc1ccccn1` was “inactive”.
As to `Cc1ccc(NS(=O)(=O)c2ccc3c(c2)CCC(=O)N3)cc1C`, the outcome was inactive.
Next, `Cc1cc(N2C(=O)c3ccccc3C2=O)n[nH]1`: “inactive”; `O=C1CCc2cc(S(=O)(=O)Nc3cccnc3)ccc2N1`: “inactive”.
On to `O=C1c2ccccc2C(=O)N1c1cccc2cnccc12`, for which the call was inactive.
Next, `CCNc1cccc(S(=O)(=O)N2CCCN(S(=O)(=O)c3ccc4c(c3)OCCO4)CC2)c1`: “inactive”.
The value for `Cc1ccc(C)c(SC2=N[S+](=O)([O-])c3cc(C(=O)Nc4ccc5ncccc5c4)ccc32)c1` was “inactive”; that for `Cc1ccc(NS(=O)(=O)c2ccc3c(c2)n(C)c(=O)n3C)cc1C` was “inactive”.
Turning to `Cc1ccccc1NS(=O)(=O)c1ccc2c(c1)CCC(=O)N2`, the compound was classed as inactive.
Next, `Cc1c(Cl)cccc1NS(=O)(=O)c1cc2c(cc1F)NC(=O)CC2`: “inactive”; `O=C1c2ccccc2C(=O)N1c1cccc2cccnc12`: “inactive”; `CN(C)c1cccc(S(=O)(=O)N2CCCN(S(=O)(=O)c3ccc4c(c3)OCCO4)CC2)c1`: “inactive”.
Next, `COc1ccccc1NS(=O)(=O)c1ccc2c(c1)CCC(=O)N2`: “inactive”; `O=C1c2ccccc2C(=O)N1c1ccncc1`: “inactive”.
`O=C1CCc2cc(S(=O)(=O)Nc3cccc4ccccc34)ccc2N1`: the call was inactive.
